Screening results as filed in PubChem BioAssay.
The list is not random: actives were taken first. Their share in the collection is about 5.9%.
ALR inh: human ALR oxidase inhibition via reduced H2O2; 3.8% of 290,000 active; purified ALR, DTT oxidation, H2O2 HRP-luminol luminescence; inhibition, % (no concentration beside the values); P55789;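 active means mean replicate inhibition above about 79%, with every replicate also reaching it, limit read from the data; inconclusive means only one of the two criteria met; inactive means mean below limit and not every replicate reaching it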
PRMT1 inh: blocks human protein arginine methyltransferase 1; 1.3% of 370,000 active; Q99873; recombinant PRMT1, activity-based probe fluorescence polarization; inhibition, % at 2.79 µM;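 active means inhibition above about 21% made by adding two undisclosed values, limit read from the data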
LANA-H2A inh: blocks KSHV LANA binding to histone H2A/H2B. AID 2629. cell-free LANA-H2A/H2B peptide, fluorescence polarization. 0.6% of 320,000 active. inhibition, % (concentration not given with the values); in the data active means inhibition mostly above about 10%, no sharp cut-off; inactive means mostly below about 6.7%
Target sequence (Q9QR71 whole entry, looked up): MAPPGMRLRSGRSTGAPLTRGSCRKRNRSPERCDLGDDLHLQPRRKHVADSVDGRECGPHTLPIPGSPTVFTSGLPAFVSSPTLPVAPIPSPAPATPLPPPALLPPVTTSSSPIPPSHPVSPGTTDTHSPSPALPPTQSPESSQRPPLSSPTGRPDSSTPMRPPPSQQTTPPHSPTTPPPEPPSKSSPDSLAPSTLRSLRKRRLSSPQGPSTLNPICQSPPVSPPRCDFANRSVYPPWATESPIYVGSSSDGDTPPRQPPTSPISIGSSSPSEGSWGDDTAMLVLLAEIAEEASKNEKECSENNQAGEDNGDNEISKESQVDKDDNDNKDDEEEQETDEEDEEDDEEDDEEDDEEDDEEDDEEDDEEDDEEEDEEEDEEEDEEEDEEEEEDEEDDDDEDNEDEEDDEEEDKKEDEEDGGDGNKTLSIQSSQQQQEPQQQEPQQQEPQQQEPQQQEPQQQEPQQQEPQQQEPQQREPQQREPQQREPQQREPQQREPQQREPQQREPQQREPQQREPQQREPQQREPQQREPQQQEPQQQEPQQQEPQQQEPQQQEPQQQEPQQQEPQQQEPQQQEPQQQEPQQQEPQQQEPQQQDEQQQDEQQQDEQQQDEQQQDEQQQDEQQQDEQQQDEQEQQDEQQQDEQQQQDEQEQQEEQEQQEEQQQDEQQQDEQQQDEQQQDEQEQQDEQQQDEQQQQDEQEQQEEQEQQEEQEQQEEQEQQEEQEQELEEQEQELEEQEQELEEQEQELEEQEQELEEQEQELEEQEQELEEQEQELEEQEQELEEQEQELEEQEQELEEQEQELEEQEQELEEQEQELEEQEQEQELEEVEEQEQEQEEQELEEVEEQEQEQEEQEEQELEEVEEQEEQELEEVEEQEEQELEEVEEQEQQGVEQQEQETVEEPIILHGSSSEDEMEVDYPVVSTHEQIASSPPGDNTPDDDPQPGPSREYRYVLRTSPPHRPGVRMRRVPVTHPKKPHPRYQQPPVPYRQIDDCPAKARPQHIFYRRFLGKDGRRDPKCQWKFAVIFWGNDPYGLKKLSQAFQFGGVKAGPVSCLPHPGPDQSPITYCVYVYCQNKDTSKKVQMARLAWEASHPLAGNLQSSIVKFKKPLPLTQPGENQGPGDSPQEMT
rCAG RNA binder: binds r(CAG) RNA repeats | inhibition, % at 3 µM | 1.3% of 370,000 active | r(CAG) RNA repeat, TO-PRO-1 dye displacement fluorescence;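 active means inhibition above the plate cutoff, the mean of all test compounds on that plate plus 3 SD, cut at about 35% in these data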;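 further: 0% = DMSO alone and 100% = 100 µM mitoxantrone as full dye displacement; higher means more dye released from RNA so lower well fluorescence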
Rtt109 Vps75: C. albicans Rtt109 histone acetyltransferase inhibition; Q5AAJ8; purified Rtt109/Vps75, ThioGlo CoA-SH fluorescence, 4 h; inhibition, % at 34.9 µM; 0.16% of 330,000 active;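 active means inhibition of at least 50% in every replicate; inconclusive means best replicate reaches 50% inhibition but some replicates fall short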
ABHD5 PLIN5 PPI: ABHD5-PLIN5 protein interaction inhibition. Q00G26+Q8WTS1. Split G. princeps luciferase complementation, luminescence, 4 h. inhibition, % at 4 µM. 0.78% of 360,000 active. AID 602281;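 active means inhibition above the mean inhibition across every tested compound plus 3 SD, cut at about 22% in these data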;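 further: 0% = DMSO only wells and the 100% control is not disclosed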
An asterisk follows results filed as active; i = inactive; u = inconclusive; x = no result given; + = active, no number.

SMILES | ALR inh | PRMT1 inh | LANA-H2A inh | rCAG RNA binder | Rtt109 Vps75 | ABHD5 PLIN5 PPI
C[C@H]1CCCN1c1ccc2c(c1)O[C@H]1CCN(C1)S2(=O)=O | x | 3.3 | x | 4.6 | x | x
COC(=O)c1cc(=O)nc(NN=Cc2ccccc2)s1 | x | -8.5 | x | 6.1 | x | x
O=C(O)CCSc1nc2ccccc2s1 | 99.4* | 0.4 | 0.1 | 2.6 | 2.3 | -0.6
O=C(NNS(=O)(=O)c1ccccc1)c1cccs1 | x | -4.2 | x | -0.7 | 2.1 | 2.9
COc1cc(OC)c2ccc(=O)oc2c1C(CC(=O)N1CCCC1)c1ccc(N(C)C)cc1 (stereo not given) | 99.1* | 6.8 | -1.9 | 1.8 | 5.4 | -3.7
COc1ccc(C)cc1NC(=O)c1cccc(C(=O)Nc2cc(C)ccc2OC)c1 | -7.9 | 13.7 | 3.8 | -3.0 | 2.4 | 0.6
COC(=O)[C@]12C[C@H](CC(=O)NCc3cccc(C(F)(F)F)c3)C(=O)N(CCc3ccc(OC)c(OC)c3)C1=C[C@H](C1CCCC1)O[C@@H]2C | x | -3.4 | x | 1.9 | x | x
CCC1C(=O)N=C(SCC(=O)Nc2ccc(C(=O)OC)cc2)NC1=O (stereo not given) | 99.2* | 11.0 | -0.6 | 6.3 | -11.6 | -1.7
CCCCn1c(=O)[nH]c(=O)c2c1nc(-c1ccc(C)c([N+](=O)[O-])c1)n2CC | 96.1* | 0.3 | 4.2 | -2.0 | -4.1 | -2.6
COc1ccc(-c2nc(CN3CCC(C(=O)NC4CCCC4)CC3)c(C)o2)cc1OC | -6.3 | -1.1 | -4.4 | -5.4 | 3.4 | -3.5
O=C(CSCc1ccccc1)Nc1ccc(S(=O)(=O)Nc2ncccn2)cc1 | 98.0* | 4.7 | 8.4 | 3.6 | 8.1 | 5.2
CC(C)c1ccc(/C=C2\C(=N)N3N=C(CC(=O)N4CCCCC4)SC3=NC2=O)cc1 | 95.9* | 2.5 | 10.9 | 10.1 | -9.5 | -4.5
Nc1c(N2CCN(c3ccccc3)CC2)c2ccccc2oc1=O | 97.7* | 0.4 | -2.0 | 0.6 | 2.8 | -6.6
COc1ccc(NC(=O)CN2C(=O)NC(C)(Cc3ccc(OC)c(OC)c3)C2=O)cc1 (stereo not given) | x | -2.7 | x | 1.6 | x | -0.8
Cc1cc(N)ccc1NC(=O)c1ccccc1 | 98.3* | 0.0 | -4.6 | -2.3 | 0.6 | 2.2
Cc1ccc(S(=O)(=O)n2ccc3c(OCCOCCNCc4ccc(F)cc4)cccc32)cc1 | -1.7 | 2.5 | 5.0 | 5.2 | 7.6 | 2.6
O=S(=O)(Nc1cccnc1)c1cccc(Cl)c1 | 33.7 | -0.8 | 3.3 | 5.7 | -1.7 | 4.0
CCOc1ccc(/C=N/OCC(=O)Nc2cc(C)on2)cc1 | -6.9 | 1.5 | 20.6* | 1.0 | x | -1.0
CN(C)c1ccc(NS(=O)(=O)c2cccc(Cl)c2)cc1 | 98.7* | 6.2 | 5.5 | 2.4 | 13.0 | -2.9
COc1cc(OC)c(NC(C)C(=O)N2CCCC2)cc1Cl (stereo not given) | 78.9* | 3.0 | 3.0 | 0.2 | -4.7 | 1.2
COc1ccc(C2=CC(c3cc(OC)c(OC)c(OC)c3)NC(=S)N2)cc1 (stereo not given) | -13.0 | 7.8 | 19.9* | 16.5 | -11.1 | -9.4
Cc1cc(NCc2ccccn2)ccc1Br | 98.9* | 1.4 | 2.0 | 1.6 | -5.0 | -3.5
N=c1c(C(=O)NC2CCCC2)cc2c(=O)n3ccccc3nc2n1C1CCCC1 | -23.4 | -1.8 | 1.4 | 2.1 | i | 1.5
O=C(COc1ccccc1)Nc1nccs1 | -2.8 | 4.1 | 28.2* | 1.5 | -4.9 | -3.4
Cc1cccc(S(=O)C(c2ccccc2)c2ccccc2)c1 (stereo not given) | x | 4.7 | x | -0.4 | -1.2 | 0.6
SMILES | ALR inh | PRMT1 inh | LANA-H2A inh | rCAG RNA binder | Rtt109 Vps75 | ABHD5 PLIN5 PPI
O=C(NNC(=O)c1cccs1)c1ccc(Br)o1 | 95.8* | -0.8 | 0.9 | 2.3 | 0.2 | -6.9
COC(=O)c1cnn(-c2nc(OC)cc(OC)n2)c1C | -2.4 | -1.3 | 2.1 | -0.9 | -6.7 | -7.0
O=c1oc2ccccc2c(Nc2ccccc2O)c1[N+](=O)[O-] | 53.5 | -0.5 | 1.1 | 3.4 | -3.6 | -0.4
O=C(c1ccccc1)C1CCN(c2ncnc3sccc23)CC1 | x | -4.6 | x | x | x | x
CCN(CC)CC(=O)Nc1ccc2c(c1)Nc1ccccc1CC2 | 98.9* | -0.9 | -5.1 | -7.9 | 9.0 | 12.8
COC(=O)[C@]12C[C@H](CC(=O)N3CCC(c4ccccc4)CC3)C(=O)N(Cc3ccc(Cl)cc3Cl)C1=C[C@H](C(C)C)O[C@@H]2C1CC1 | x | 3.2 | x | 5.4 | x | x
COc1ccc(NC2CCCN(C(=O)c3cn(C)c4ccccc34)C2)cc1 (stereo not given) | 99.3* | -5.5 | 2.8 | -2.5 | 3.4 | -5.7
COC(=O)[C@]12C[C@H](CC(=O)N3CCCCC3)C(=O)N(Cc3ccc4c(c3)OCO4)C1=C[C@H](COCc1ccccc1)O[C@@H]2C | x | 1.4 | x | 2.5 | x | x
Cc1cccc(NC(=O)NCCCN2CCN(c3ccc(F)cc3)CC2)c1 | x | -4.0 | x | 0.4 | x | x
CC(=O)N1CCN(C(=O)COC(=O)/C=C/c2ccc(C(F)(F)F)cc2)CC1 | -2.8 | 0.3 | -1.8 | 2.3 | 2.9 | -14.5
N#CC1=C(N2CCOCC2)/C(=C\c2ccccc2)CC1 | 93.3* | 1.8 | -1.2 | -1.7 | -1.7 | -1.2
CSc1ccc(Cl)c(C(=O)N(C)CC(=O)Nc2ccc(N3CCOCC3)cc2)c1 | 89.2* | 3.8 | -1.9 | -3.3 | 3.9 | -0.5
Cc1oc2cc(O)ccc2c(=O)c1-c1ccccc1 | -3.8 | -2.6 | 1.1 | 1.2 | -20.4 | -0.1
CCCS(=O)(=O)NC(=O)C1(C)CCN(C(=O)c2ccc(C(=O)OC)cc2)C1 (stereo not given) | x | -0.6 | x | 2.1 | x | 5.7
CCCN1CNC(=S)N(Cc2ccccc2)C1 | -6.7 | -1.8 | -2.5 | -2.4 | -0.9 | -12.1
CC(OC(=O)c1ccc(S(=O)(=O)N(C)C)cc1)C(=O)Nc1ccc(Cl)cn1 (stereo not given) | 17.0 | -4.3 | 12.1* | -4.6 | -0.8 | -3.1
CCc1c(C)nc(SCc2cccnc2)[nH]c1=O | 98.8* | x | 2.7 | x | -12.6 | 5.6
O=C(NCc1ccccc1)C(c1cccc2ccccc12)n1c(=O)c(-c2ccccc2)nc2ccccc21 (stereo not given) | x | 5.5 | x | 6.9 | x | 7.8
COc1cc(/C=C2\CCC/C(=C\c3ccc(O)c(OC)c3)C2=O)ccc1O | x | 22.0* | -1.0 | 22.0 | 3.4 | 9.7
COc1cc(C=C(C(C)=O)C(C)=O)ccc1O | 98.3* | -0.2 | 4.9 | 0.5 | 15.9 | 11.4
COc1ccc(CNC(=O)COC(=O)c2c(NC(C)=O)sc(C)c2C)cc1OC | x | 3.1 | x | 2.0 | x | 1.9
CCc1nc2ccc(C(=O)NCc3ccccc3OC)cn2c1N(C)Cc1ccc(OC)cc1 | x | 3.3 | x | 3.8 | x | 9.3
OC[C@@H]1CN(Cc2cccc3ccccc23)C[C@H](n2cnc3c(NCc4ccco4)ncnc32)O1 | x | 0.1 | x | 7.8 | x | 11.8
C=CCn1c(C(c2ccccc2)c2ccccc2)n[nH]c1=S | x | -1.8 | -0.2 | 4.8 | 2.6 | -3.5
CCc1c(C)nc2c(C#N)c[nH]n2c1=O | 97.6* | -2.8 | 4.7 | 2.3 | 1.5 | 5.5
COc1ccc(Nc2c(-c3ccc(C)cc3)nc3cnccn23)cc1 | 98.8* | -6.3 | 0.6 | -4.7 | 11.9 | -2.1
